The supplement of paper PMC6555819

Columns and labels:
Assay in all cases: PBM binding z-score (relative to random genomic background probes); higher = stronger binding; sequences stand for … in GC…GCGATTGACAGCGTAGAATGAAGG
[1] = test system: FXR:RXRa (NR concentration 270 nM, RXRa partner concentration 90 nM)
How it was run: (§1)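 Binding z-scores take random background probes as their reference. They come from custom Agilent 4×180K protein-binding microarrays incubated 1 h with ligand-free nuclear receptor dimers, with antibodies against each partner (one per run) detecting binding. Scanned fluorescence was regression-normalized.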

[2] = test system: LXRa:RXRa (NR concentration 270 nM, RXRa partner concentration 90 nM)
How it was run: as §1

[3] = test system: LXRa homodimer (NR concentration 270 nM)
How it was run: as §1

[4] = test system: LXRb:RXRa (NR concentration 270 nM, RXRa partner concentration 90 nM)
How it was run: as §1

[5] = test system: LXRb homodimer (NR concentration 270 nM)
How it was run: as §1

[6] = test system: PPARa:RXRa (NR concentration 270 nM, RXRa partner concentration 90 nM)
How it was run: as §1

[7] = test system: PPARg:RXRa (NR concentration 180 nM, RXRa partner concentration 90 nM)
How it was run: as §1

[8] = test system: PPARg:RXRa 270nM:90nM, anti-RXR (NR concentration 270 nM, RXRa partner concentration 90 nM)
How it was run: as §1

[9] = test system: PPARg:RXRa 30nM:10nM, anti-RXR (NR concentration 30 nM, RXRa partner concentration 10 nM)
How it was run: as §1

[10] = test system: PPARg:RXRa 90nM:30nM, anti-RXR (NR concentration 90 nM, RXRa partner concentration 30 nM)
How it was run: as §1

[11] = test system: PPARg:RXRa DBDmut IVT, anti-RXR (DBD mutation: RXRa K156A/R161A, NR concentration 270 nM, RXRa partner concentration 90 nM)
How it was run: as §1

[12] = test system: PPARg:RXRa IVT, anti-PPARg (NR concentration 270 nM, RXRa partner concentration 90 nM)
How it was run: as §1

[13] = test system: PPARg DBDmut:RXRa IVT, anti-PPARg (DBD mutation: PPARg1 K132A/R137A, NR concentration 270 nM, RXRa partner concentration 90 nM)
How it was run: as §1

[14] = test system: PPARg DBDmut IVT, anti-PPARg (DBD mutation: PPARg1 K132A/R137A, NR concentration 270 nM)
How it was run: as §1

[15] = test system: PPARg homodimer (NR concentration 180 nM)
How it was run: as §1

[16] = test system: PXR:RXRa (NR concentration 270 nM, RXRa partner concentration 90 nM)
How it was run: as §1

[17] = test system: PXR homodimer (NR concentration 270 nM)
How it was run: as §1

[18] = test system: RARa:RXR (NR concentration 270 nM, RXRa partner concentration 90 nM)
How it was run: as §1

[19] = test system: RARa homodimer (NR concentration 270 nM)
How it was run: as §1

[20] = test system: RARb:RXRa (NR concentration 270 nM, RXRa partner concentration 90 nM)
How it was run: as §1

Sequence | PBM binding z-score [1] | PBM binding z-score [2] | PBM binding z-score [3] | PBM binding z-score [4] | PBM binding z-score [5] | PBM binding z-score [6] | PBM binding z-score [7] | PBM binding z-score [8] | PBM binding z-score [9] | PBM binding z-score [10] | PBM binding z-score [11] | PBM binding z-score [12] | PBM binding z-score [13] | PBM binding z-score [14] | PBM binding z-score [15] | PBM binding z-score [16] | PBM binding z-score [17] | PBM binding z-score [18] | PBM binding z-score [19] | PBM binding z-score [20]
GCTCGGAGGACAAGGCCAGAGCTTTGTCCGTAGA | -0.721 | -1.04 | -0.948 | -1.4 | -1.59 | -1.69 | -1.44 | -1.18 | -1.47 | -1.57 | -1.3 | -0.505 | -1.72 | -1.33 | -1.33 | -1.03 | -0.879 | -0.936 | -1.54 | 0.806
CCTACTGGGCCATCAGGTCATGGATATCAACGTT | 1.24 | 1.22 | 0.743 | 1.49 | -0.453 | 3.14 | 3.59 | 4.15 | 1.85 | 3.37 | 4.54 | 5.33 | 1.99 | 0.266 | 1.85 | 1.58 | 0.00422 | 2.45 | -0.165 | 2.31
ACTAGCTGGCCAAGGGTCACTCAAGATTAGTCCG | 2.23 | 2.82 | 0.129 | 2.53 | -0.388 | 3.71 | 4.25 | 5.31 | 3.16 | 5.05 | -0.256 | 1.86 | -0.605 | -0.878 | 1.67 | 2.92 | -0.559 | 3.54 | -0.213 | 3.34
TCGAGTAGGTTTCCAATGGGGCATTCAGCTTTCT | 0.0114 | -0.0745 | -0.502 | 0.0167 | -0.0602 | -0.255 | -0.735 | 0.178 | 0.836 | 0.304 | 1.53 | 0.378 | -1.11 | -0.734 | -1.12 | -0.503 | -1.03 | -0.636 | -1.26 | -0.326
CGTCCAAGGGCAAAGGTCAGTGAAGAGATGACGG | 4.46 | 4.17 | 0.705 | 3.56 | -0.199 | 5.39 | 8.11 | 7.1 | 5.37 | 7.34 | 1.01 | 4.07 | -0.495 | -0.877 | 1.99 | 4.76 | 0.541 | 6.49 | 0.911 | 4.78
CCAACTAGGTCAAGGACAGTGAATCTCCGCACGC | 3.25 | 2.12 | 0.634 | 1.47 | 0.422 | 3.96 | 6.59 | 5.37 | 3.19 | 4.79 | 7.53 | 7.55 | 1.93 | 1.81 | 2.38 | 1.23 | 0.209 | 2.01 | 1.21 | 3.98
CGACCAAGGTGAACAAGGTCGTTGATTACTATTC | 1.09 | 1.16 | -0.248 | 1.83 | -0.531 | 2.54 | 1.27 | 1.29 | -0.0265 | 0.643 | 1.95 | 2.6 | -0.104 | -0.33 | 0.615 | 2.45 | 1.03 | 1.99 | 0.125 | 2.22
TCATGTAGGTAAATGCTAGGTGAAAGTCCGATCT | 0.737 | 0.46 | 0.144 | 0.503 | 0.151 | 1.33 | 0.723 | 2.1 | 2.88 | 2.6 | 4.15 | 3.44 | 0.811 | 1.12 | 0.796 | 0.502 | 0.512 | 0.568 | 1.39 | 0.378
CCTTACGGGTGACTGACAGGTTATAGCATTTGGA | 0.488 | 0.771 | -0.154 | 0.347 | -0.474 | 1.2 | 0.53 | 0.218 | 0.1 | -0.0326 | 1.95 | 1.09 | 0.0764 | -0.581 | 0.697 | 0.299 | -0.0252 | 0.82 | 0.181 | 0.546
TCGAGTAGGTCAGGGGCATTCAGAATGGCGTCGA | 2.3 | 1.52 | -0.495 | 1.9 | -0.546 | 3.41 | 4.73 | 4.8 | 2.48 | 4.21 | 4.91 | 5.07 | -0.408 | -0.403 | 1.33 | 1.2 | -0.323 | 1.44 | -0.681 | 3.39
CCATACAGGTGAAAGGTAACTCAGTCTGGTACGC | 0.917 | 0.86 | 0.0219 | 1.34 | 0.147 | 4.47 | 7.97 | 7.64 | 6.75 | 8.48 | 4.44 | 4.52 | 0.453 | 0.514 | 1.27 | 1.12 | 0.206 | 1.99 | 0.894 | 1.44
CAAACTAGGTCACCGGATGGTCAAAGTCCGCATG | 4.23 | 3.25 | 0.505 | 2.57 | 0.435 | 5.4 | 8.96 | 7.39 | 5.71 | 7.25 | 8.46 | 8.82 | 4.83 | 2.57 | 3.76 | 2.49 | 0.137 | 3.77 | 1.02 | 4.29
CCAGACAGGTGAGCAGGTAACTCAGCCTCGATTA | -0.268 | 0.0871 | -0.134 | 0.00402 | -0.328 | 0.272 | 0.174 | -0.00169 | -0.644 | -0.464 | 1.15 | 0.619 | -0.93 | -1.41 | 0.319 | -0.31 | 0.22 | -0.516 | 0.0182 | 0.568
TCATATAGGTAAAGGTGAAACTCGAACGATATGA | 0.837 | 1.52 | -0.0632 | 1.7 | -0.204 | 3.58 | 4.46 | 4.88 | 4.59 | 5.12 | 4.08 | 4.59 | 1.59 | 2.12 | 1.36 | 1.13 | -0.357 | 1.76 | 0.238 | 2.05
